# According to PubChem BioAssay:
# The source made the active and inactive calls.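 The calls were made as follows, unless noted: active = NADPH fluorescence slope more negative than the mean of all samples by about 3 SD, 99.7% confidence; inactive = the rest.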
# What was measured:
# [1] = inhibitors of mutant huntingtin aggregation, primary screen, imaging, exon1htt(103Q)mCFP cells, high-content imaging (AID 483;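 active = visual image review flags a hit and inhibition of aggregation exceeds 20%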;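 also: compound exposure lasted 3 days before fixation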;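 as to nuclei count: percent of the per-plate median nuclei count of sample wells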); conditions: exon1htt(103Q)mCFP cell line, aggregate imaging, at 2 µM; inhibition of aggregation: stronger effect = higher value; nuclei count: measured here: cell count, toxicity
# [2] = inhibitors of E-selectin induction by TNFa, primary screen, imaging, HUVEC, immunofluorescence, MLSMR starter and 10KST1 sets (AID 487;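 active = visually confirmed hit in the image check and inhibition above 20%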;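 as to inhibition: signal is fraction of cell area covered by stained E-selectin grains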;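 as to nuclei count: 100% = median nuclei count of all wells on the same plate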); conditions: HUVEC TNFalpha-induced E-selectin immunofluorescence imaging, at 2 µM; inhibition: stronger effect = higher value; nuclei count: measured here: cell number, toxicity
# [3] = biological target: Voltage-gated potassium channel subunit beta-2 (Rattus norvegicus) (UniProt P62483); test: KvBeta enzyme negative modulators, primary screen, biochemical, NADPH fluorescence (AID 622;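 active = fluorescence slope higher than the sample average by over 3 SD, cut at about -0.22 in these data, passing the limit was not always enough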;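 also: slope of raw intensity against log time taken from 70 to 1610 s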); conditions: recombinant KvBeta, 4-cyanobenzaldehyde reduction, at 10 µM, stronger effect = higher value
# [4] = biological target: Voltage-gated potassium channel subunit beta-2 (Rattus norvegicus) (UniProt P62483); test: KvBeta positive modulators, primary screen, biochemical, NADPH fluorescence (AID 623); conditions: Recombinant KvBeta, NADPH fluorescence decrease slope, 10 min; at 10 µM; stronger effect = lower value;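 also: fluorescence intensity change per second fitted from 20 to 320 s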
# [5] = biological target: Alpha-2C adrenergic receptor (Homo sapiens) (UniProt P18825); test: modulators of alpha2C/GIRK thallium flux, primary screen, cell-based, HEK293 alpha2C/GIRK1/2 (AID 624;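 active = fluorescence slope after compound addition differing from the mean of all screened samples at 99.7% confidence, in either direction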;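 also: slope of fluorescence ratio to pre-addition baseline per second over 15 to 24 s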); conditions: thallium flux BTC fluorescence, at 10 µM, actives lie on both sides
# [6] = inhibitors of Sendai virus-induced IRF3 signaling, primary screen, TLR/RLR signaling modifier project, cell-based, Sendai virus stimulus, luciferase, 10K MLSCN set (AID 602276;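 active = inhibition at or above 50% at 10 µM; inactive = inhibition below 50%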;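 also: firefly luciferase from ISG56 promoter only with Renilla not read in this screen; 0% = Sendai virus plus DMSO and 100% = medium plus DMSO without virus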); conditions: HEK293 RL24 IRF3 luciferase reporter, at 10 µM, stronger effect = higher value
# [7] = inhibitors of poly I:C-induced TLR3 signaling, primary screen, cell-based, poly I:C stimulus, luciferase, 10K MLSCN set (AID 602277;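 active = inhibition of the reporter signal at or above 50%; inactive = inhibition below 50%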); conditions: HEK293-TLR3 RL24 IRF3 luciferase reporter, at 10 µM, stronger effect = higher value
# [8] = biological target: Muscarinic acetylcholine receptor M4 (Homo sapiens) (UniProt P08173); test: compounds altering M4/GIRK thallium flux, either direction, primary screen, M4 allosteric agonist project, cell-based, HEK293 M4/GIRK, BTC-AM (AID 625;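 active = fluorescence slope after compound addition differing from the mean of all tested samples at 99.7% confidence, mostly higher but some lower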;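 also: thallium influx through GIRK channels coupled to M4 in HEK293 cells with BTC-AM dye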); conditions: at 10 µM, actives lie on both sides
# [9] = DUSP6 inhibitors restoring Erk phosphorylation by chemical complementation, primary imaging in DUSP6-transfected HeLa (AID 609;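 active = compounds giving at least 50% inhibition in the cell-based MKP-3 phosphatase rescue imaging test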;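 as to inhibition: phospho-Erk level distribution per well compared with pooled transfected vehicle control wells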); conditions: HeLa MKP-3 transfected, phospho-Erk imaging KS statistic, at 10 µM, cells stimulated with TPA for 15 min
# [10] = biological target: Dual specificity protein phosphatase 6 (Homo sapiens) (UniProt Q16828); test: as above; conditions: HeLa MKP-3 transfected, phospho-Erk imaging KS statistic; at 10 µM; stronger effect = higher value; cells stimulated with TPA for 15 min
# [11] = inhibitors of larval lipid processing in zebrafish, primary screen, whole organism, PED6 fluorescence, gall bladder and intestine (AID 686;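 active = a full or partial loss of lipid-probe fluorescence in the fish gall bladder, intestine or both, judged by eye; inactive = no fluorescence loss, or compound toxic to the fish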;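 also: larvae 5 to 7 days old with five fish per well; signal comes from phospholipase A2 cleavage of quenched PED6 carried via bile; overnight exposure to compound and PED6 before scoring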); conditions: Zebrafish larvae PED6 lipid processing, fluorescence scoring; screened at 20 µM (by protocol)
# [12] = inhibitors of Chlamydomonas gravitaxis, primary screen, whole organism, Chlamydomonas reinhardtii, WT vs cilia-less mutant, absorbance, 96-well (AID 463189;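 active = inhibition at or above 50% relative to wild type and mutant plate controls; inactive = inhibition below 50%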;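 also: 0% = wild type cc124 cells in DMSO and 100% = ciliumless bld1 mutant cells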); conditions: OD600 absorbance, 2 days, at 10 µM, stronger effect = higher value
# [13] = measured here: cell density z-score
# [14] = measured here: nuclear c-Myc green intensity z-score
# [15] = measured here: nuclear pErk red intensity z-score, stronger effect = higher value
# Sequence of Dual specificity protein phosphatase 6 (Homo sapiens) (Q16828 whole entry, looked up): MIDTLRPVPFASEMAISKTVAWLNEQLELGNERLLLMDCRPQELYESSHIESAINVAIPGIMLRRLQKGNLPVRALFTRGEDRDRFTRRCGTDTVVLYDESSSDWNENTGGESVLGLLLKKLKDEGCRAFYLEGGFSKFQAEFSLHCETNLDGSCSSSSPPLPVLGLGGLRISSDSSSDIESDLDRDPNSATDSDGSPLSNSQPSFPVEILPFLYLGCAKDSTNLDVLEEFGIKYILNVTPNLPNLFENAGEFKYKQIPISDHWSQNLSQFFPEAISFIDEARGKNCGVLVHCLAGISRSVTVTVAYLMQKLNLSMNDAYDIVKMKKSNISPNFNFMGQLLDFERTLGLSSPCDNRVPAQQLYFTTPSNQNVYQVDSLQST
# Sequence of Voltage-gated potassium channel subunit beta-2 (Rattus norvegicus) (P62483 whole entry, looked up): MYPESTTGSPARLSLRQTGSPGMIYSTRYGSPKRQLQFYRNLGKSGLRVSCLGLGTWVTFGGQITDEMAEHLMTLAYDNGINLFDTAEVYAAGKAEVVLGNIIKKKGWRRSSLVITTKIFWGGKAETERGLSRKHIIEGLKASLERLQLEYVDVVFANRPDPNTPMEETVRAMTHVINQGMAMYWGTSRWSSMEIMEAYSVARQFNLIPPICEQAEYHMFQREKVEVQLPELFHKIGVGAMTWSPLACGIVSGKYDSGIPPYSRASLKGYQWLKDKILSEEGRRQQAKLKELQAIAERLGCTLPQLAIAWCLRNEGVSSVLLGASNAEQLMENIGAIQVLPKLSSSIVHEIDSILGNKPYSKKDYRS
# Sequence of Muscarinic acetylcholine receptor M4 (Homo sapiens) (P08173 whole entry, looked up): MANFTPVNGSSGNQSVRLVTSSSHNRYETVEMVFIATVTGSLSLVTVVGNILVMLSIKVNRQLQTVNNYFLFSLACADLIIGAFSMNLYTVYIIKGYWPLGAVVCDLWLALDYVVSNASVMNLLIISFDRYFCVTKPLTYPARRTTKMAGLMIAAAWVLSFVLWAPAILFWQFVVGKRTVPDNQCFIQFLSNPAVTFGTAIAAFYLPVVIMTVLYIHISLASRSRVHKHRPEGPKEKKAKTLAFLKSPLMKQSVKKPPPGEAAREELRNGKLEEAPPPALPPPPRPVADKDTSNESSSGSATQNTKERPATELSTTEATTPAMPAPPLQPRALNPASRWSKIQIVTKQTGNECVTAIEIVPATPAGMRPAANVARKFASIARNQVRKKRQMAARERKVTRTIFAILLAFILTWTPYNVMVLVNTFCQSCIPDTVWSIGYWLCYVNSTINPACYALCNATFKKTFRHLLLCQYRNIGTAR
# Sequence of Alpha-2C adrenergic receptor (Homo sapiens) (P18825 whole entry, looked up): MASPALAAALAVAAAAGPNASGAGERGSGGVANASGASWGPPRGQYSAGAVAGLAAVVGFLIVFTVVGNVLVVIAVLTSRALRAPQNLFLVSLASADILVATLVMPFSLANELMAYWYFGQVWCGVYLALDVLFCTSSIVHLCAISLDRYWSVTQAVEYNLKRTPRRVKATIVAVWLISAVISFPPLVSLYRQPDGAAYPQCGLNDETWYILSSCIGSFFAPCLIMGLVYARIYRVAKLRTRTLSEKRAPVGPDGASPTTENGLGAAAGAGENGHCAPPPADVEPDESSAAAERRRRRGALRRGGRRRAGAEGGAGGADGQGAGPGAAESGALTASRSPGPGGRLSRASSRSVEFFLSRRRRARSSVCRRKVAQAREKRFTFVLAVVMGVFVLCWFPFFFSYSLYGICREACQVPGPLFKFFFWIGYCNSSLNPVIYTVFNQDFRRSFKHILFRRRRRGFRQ
Compound,inhibition of aggregation [1],nuclei count [1] [%],inhibition [2],nuclei count [2] [%],fluorescence slope [3],NADPH fluorescence slope [4],slope [5],inhibition [6],inhibition [7],fluorescence slope [8],"z-score [9, 13]","z-score [9, 14]","z-score [9, 15]",inhibition [10],outcome [11],inhibition [12]
COc1ccc(CNC(=O)COC(=O)c2n[nH]c3ccccc23)cc1OC,-22.1% (inactive),108,-287% (inactive),171,-0.382 (inactive),1.4e-05 (inactive),0.00438 (inactive),6.09% (inactive),-3.54% (inactive),,,,,,,
O=C(NC1CCCCCC1)C1c2ccccc2C(=O)N1Cc1cccnc1 (centres undefined),,,,,-0.575 (inactive),1.2e-05 (inactive),0.00527 (inactive),1.87% (inactive),17.1% (inactive),,,,,,,
CC(C)(C)C1CCc2onc(C(=O)Nc3cnn(Cc4ccc(F)cc4)c3)c2C1 (centres undefined),,,,,-0.58 (inactive),1.6e-05 (inactive),,12% (inactive),19.7% (inactive),0.00687 (inactive),,,,,,
CCCNCC(O)COc1ccccc1C(=O)CCc1ccccc1 (centres undefined),,,-137% (inactive),129,-0.521 (inactive),-4.9e-05 (inactive),0.00393 (inactive),9.47% (inactive),42.6% (inactive),,-0.576,0.234,0.603,-4.44% (inactive),,
CN(C)CCOC(c1ccccc1)c1ccccc1 (tested in a mixture with another compound),,,-105% (inactive),131,-0.486 (inactive),-8.1e-06 (inactive),0.00507 (inactive),23.9% (inactive),33.9% (inactive),,0.752,0.00544,-0.839,13.3% (inactive),,
COc1cccc(C(=O)OCCN(C)C(C)(C)C)c1,,,-23.7% (inactive),128,-0.414 (inactive),-3.4e-05 (inactive),,,,0.00557 (inactive),0.369,1.71,-0.0558,17% (inactive),inactive,31.9% (inactive)
Cc1c(C(=O)O)sc(=S)n1-c1ccccc1,,,-33.5% (inactive),141,-0.372 (inactive),-3.1e-05 (inactive),,,,0.0076 (inactive),0.701,-0.0654,0.165,20.8% (inactive),inactive,12.3% (inactive)
CC1(C)CC(=O)C(C2=NC(C)(C)Cc3ccccc32)=C(O)C1,,,-46.3% (inactive),99.8,-0.435 (inactive),3.9e-06 (inactive),,,,0.00539 (inactive),-0.0371,0.246,-0.668,15.1% (inactive),inactive,-9.43% (inactive)
